Abeta rescue: compounds reversing amyloid beta toxicity in yeast. yeast expressing A-beta42, growth rescue, OD600, 48 h; response scale: 0% DMSO, 100% iron-clioquinol control. Potency, µM (series often up to 46.1 µM), actives largely listed as activators. 410,000 tested, 0.063% active. AID 1347071; further: nearly all actives have a fitted effect of over 55% in size
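Growth rescue measured by 600 nm absorbance after 48 h yeast culture at 30 C with compound. Values normalized between DMSO and an equimolar ferric chloride plus clioquinol control.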
FUS yeast rescue: FUS proteinopathy suppression in yeast; S. cerevisiae FUS-expressing, growth rescue, OD600, 24 h; 390,000 tested, 0.24% active; Potency, µM (top dose mostly 76.6 µM), actives largely listed as activators; AID 1347120;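 further: plate controls were DMSO vehicle for no effect and reference control for full effect; nearly all actives have a fitted effect of over 55% in size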
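Compound concentration series was pinned onto galactose-induced FUS-expressing yeast seeded at OD 0.005. Plates sat 24hr at 30C; absorbance at 600 nm gave growth. DMSO served as background control.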
Mito fusion yeast: blocks mitochondrial division or promotes mitochondrial fusion | S. cerevisiae fusion-defective mutant growth rescue, CellTiterGlo 48 h | Potency, µM (doses to about 46.1 µM), for inactives: top-dose growth rescue (activation), usual class: activators | 320,000 tested, 0.23% active; further: % of control where 0% means no effect; nearly all actives have a fitted effect of over 45% in size
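Compounds are tested for their ability to restore growth of mitochondrial fusion-defective yeast strains at non-permissive 37C in YPEG medium over 48 hours. Viability is quantified by luciferase luminescence.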
TDP43 rescue: inhibitors of TDP-43 toxicity in yeast; TDP-43 expressing yeast growth rescue, BacTiter-Glo, 24 h; 410,000 tested, 1.8% active; Potency, µM (titrated, usually from 46.1 µM), without a hit: at the highest dose growth rescue (activation), most hits filed as activators; further: % of control where 0% means no effect; nearly all actives have a fitted effect of over 50% in size
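Luminescence from BacTiter-Glo reports growth of TDP-43-expressing yeast after 24 hr at 30 deg C with compound. Cells were raffinose-pregrown to mid-log, then seeded in galactose medium at OD600=0.02.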
aSyn rescue: alpha-synuclein toxicity inhibition in yeast | Yeast expressing alpha-synuclein, growth rescue, BacTiter-Glo, 24 h | Potency, µM (doses to about 46.1 µM), without a hit: top-dose growth rescue (activation), most hits filed as activators | 370,000 tested, 0.14% active | AID 652106; further: % of control where 0% means no effect; nearly all actives have a fitted effect of over 65% in size
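Readout is rescue of growth in alpha-synuclein-expressing yeast, so inhibitors of toxicity appear as activators. Growth after 24 hr at 30 deg C in galactose medium is quantified by luminescence.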
* marks the source's active call; other numbers are inactive results; [ ] = dose if it differs, or a comment. Sampled rows, rich in hits. Any-hit rate of the full collection: about 2.2%. The call rests on the fitted dose curve; in most records, active means well fitted curve in the direction sought with a large enough effect; inconclusive means small, poorly fitted or top-dose-only effect, or another doubt; inactive means no such curve, though single readings can be large; an effect the other way counts as inactive or inconclusive. Potency means the concentration at half of the fitted maximal effect.

`COc1ccc(OC)c(NS(=O)(=O)c2cccc3cccnc23)c1` gave Abeta rescue inactive, FUS yeast rescue inactive, Mito fusion yeast 1%, TDP43 rescue -13% and aSyn rescue 8%.
Screening CCn1nc(C)c2c(-c3ccccc3)cc(=O)n(C(C)C(=O)NCc3ccccc3OC)c21 (stereo not given) returned Abeta rescue inactive, FUS yeast rescue inconclusive and TDP43 rescue 10µM*.
For COc1cccc(C2=CC(c3ccccc3F)n3c(nc4ccccc43)N2)c1 (stereo not given) the results were Abeta rescue inactive, FUS yeast rescue inactive and TDP43 rescue inconclusive.
Screening O=C(NCc1ccc(F)cc1)c1ccccc1OCc1ccccc1 returned Abeta rescue inactive, FUS yeast rescue inactive, Mito fusion yeast 18µM*, TDP43 rescue 0% and aSyn rescue -8%.
`CSc1ccccc1-c1nc(-c2ccncc2)no1` gave Abeta rescue inactive, FUS yeast rescue inactive, Mito fusion yeast -12%, TDP43 rescue 14µM* and aSyn rescue 14%.
`COc1cc(-c2ccno2)ccc1S(=O)(=O)N1CCN(c2ccccc2)CC1` gave Abeta rescue inactive, FUS yeast rescue inactive and TDP43 rescue 11µM*.
CCCCSc1nc(NCc2ccco2)c2c3c(sc2n1)COC(C)(C)C3 was read as Abeta rescue inactive, FUS yeast rescue inactive, Mito fusion yeast -9%, TDP43 rescue inconclusive and aSyn rescue 0%.
`Cc1cc(-n2c(C)cc(C(=O)CCl)c2C)no1` gave Abeta rescue inactive, FUS yeast rescue inactive, Mito fusion yeast 10%, TDP43 rescue 3.5µM* and aSyn rescue -7%.
For Clc1ccc(C2Nc3cccc4cccc(c34)N2)c(Cl)c1 the results were Abeta rescue inconclusive, FUS yeast rescue inactive and aSyn rescue 16%.
For Cc1cccc(/C(N)=N/OC(=O)N2c3ccccc3Sc3ccccc32)c1 the results were Abeta rescue inactive, FUS yeast rescue inactive, Mito fusion yeast -7%, TDP43 rescue inconclusive and aSyn rescue -64%.
For Clc1ccc(-c2nnc(CSc3nnc(-c4cccs4)n3Cc3ccccc3)o2)cc1 the results were Abeta rescue inactive, FUS yeast rescue inconclusive, Mito fusion yeast inconclusive, TDP43 rescue 18µM* and aSyn rescue inconclusive.
For Cc1cc(=O)[nH]c(N2CCCNCC2)n1 the results were Abeta rescue inactive, FUS yeast rescue inactive, Mito fusion yeast 2%, TDP43 rescue 0% and aSyn rescue -4%.
For Cc1c[nH]c2cccc(-c3cc4ccccc4o3)c12 the results were FUS yeast rescue inactive.
CN1/C(=C\C(=O)c2cccnc2)C(C)(C)c2ccccc21 was read as Abeta rescue inactive, FUS yeast rescue inactive, Mito fusion yeast 8%, TDP43 rescue 3% and aSyn rescue 12%.
For CC1(OC(=O)C2CCCC2)C(=O)C=C2C=C(c3ccsc3)N(CC3CC3)C=C2C1=O (stereo not given) the results were Abeta rescue inactive, FUS yeast rescue inactive, Mito fusion yeast 11%, TDP43 rescue 20% and aSyn rescue 1%.
COc1ccc(OC)c(C(=O)COC(=O)c2ccc([N+](=O)[O-])o2)c1 was read as Abeta rescue inactive, FUS yeast rescue inactive, TDP43 rescue 22µM* and aSyn rescue -37%.
For COc1ccc(OCCn2cnc(Cl)c2Cl)cc1 the results were Abeta rescue inactive, FUS yeast rescue inactive, Mito fusion yeast -4%, TDP43 rescue 16% and aSyn rescue 3%.
`CC(C)c1nnc2n1N=C(c1ccc(Cl)cc1)CS2` gave Abeta rescue inactive, FUS yeast rescue inactive, Mito fusion yeast 11%, TDP43 rescue 20µM* and aSyn rescue 0%.
CC1(C(=O)O)CCCN(C(=O)C2(c3ccc(Cl)cc3)CCCC2)C1 (stereo not given) was read as Abeta rescue inactive, FUS yeast rescue inactive, TDP43 rescue 18µM* and aSyn rescue -8%.
Screening O=C1NC(c2ccccc2)=C(c2nc3ccccc3s2)C(c2ccc(O)cc2)N1 (stereo not given) returned Abeta rescue inactive, FUS yeast rescue 35µM*, Mito fusion yeast 6%, TDP43 rescue -32% and aSyn rescue 4%.
`Cc1cc(C)cc(C(=O)OCCN(C)C2CN(Cc3cn(Cc4cccc(F)c4)nn3)S(=O)(=O)C2)c1` (stereo not given) gave FUS yeast rescue inactive.
`C(=C\c1nc(-c2cccnc2)no1)/c1ccccc1` gave Abeta rescue inactive, FUS yeast rescue inactive, Mito fusion yeast -5%, TDP43 rescue 2.2µM* and aSyn rescue -7%.
Screening Clc1cccc(N2CCN(CCCN3CCN(c4ccccc4)CC3)CC2)c1 returned Abeta rescue inactive, FUS yeast rescue inactive, TDP43 rescue -12% and aSyn rescue 0%.
For COc1ccc(C2(C)NC(=O)N(CC(=O)Nc3ccc(C)cc3Br)C2=O)cc1OC (stereo not given) the results were Abeta rescue inactive, FUS yeast rescue inconclusive, Mito fusion yeast 2%, TDP43 rescue -6% and aSyn rescue 0%.
For Cn1nc(C(=O)NCC2COc3ccccc3O2)c2ccccc2c1=O (stereo not given) the results were Abeta rescue inactive, FUS yeast rescue inactive, Mito fusion yeast -6%, TDP43 rescue 20µM* and aSyn rescue 9%.
For COc1ccc(N2CCN(c3ncnc4scc(-c5ccc(F)cc5)c34)CC2)cc1 the results were Abeta rescue inactive, FUS yeast rescue inactive, Mito fusion yeast 4%, TDP43 rescue 13µM* and aSyn rescue 0%.
For S=C(NCCSCc1ccc(Cl)c(Cl)c1)Nc1ccccc1 the results were Abeta rescue inactive, FUS yeast rescue inactive, TDP43 rescue 11µM* and aSyn rescue 9%.
COc1cc(OC)c(/C=C/c2ccc3ccccc3[n+]2C)c(OC)c1 was read as aSyn rescue -20%.
Screening Cc1nn(CCC(=O)NNC(=O)Nc2ccccc2F)c(C)c1[N+](=O)[O-] returned FUS yeast rescue inactive.
`Cc1cccc(C(=O)Nc2sc3c(c2C(=O)O)CCC3)c1` gave Abeta rescue inactive, FUS yeast rescue inactive, Mito fusion yeast 7%, TDP43 rescue -2% and aSyn rescue -4%.
For Cc1cc(C)c(NC(=O)/C=C\C(=O)O)c([N+](=O)[O-])c1 the results were Abeta rescue inactive, FUS yeast rescue inactive, Mito fusion yeast 0%, TDP43 rescue 16µM* and aSyn rescue -64%.
CN(C)c1ccc(/C=C2\c3ccccc3-c3ccc(N(C)C)cc32)cc1 was read as aSyn rescue 1%.
CCOC(=O)[C@]12CCCC=C1N(Cc1ccc(Cl)cc1Cl)C(=O)[C@H](CC(=O)N1CCCC1)C2 was read as Abeta rescue inactive, FUS yeast rescue inactive, TDP43 rescue 11% and aSyn rescue 1%.

Compound activity: PubChem BioAssay, National Center for Advancing Translational Sciences (NCATS)
